This note sets out measurements from PubChem BioAssay (EPA / NIEHS).

The target of assay [1] is Myc proto-oncogene protein (Homo sapiens) (UniProt P01106). Kind of assay: ATG_Myc_CIS: Attagene CIS-FACTORIAL HepG2 Assay for human Myelocytomatosis (Myc) Proto-Oncogene Transcription Factor (AID 2282990). The note with it: HepG2, Attagene cis-reporter transcription factor activity; actives raise or lower the signal. An outline of the steps: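 DMSO-normalised, bidirectionally fitted reporter mRNA signal. HepG2 cells transfected with cis reporter constructs, treated 24 h; transcripts detected by RT-PCR, 6-FAM primer extension and CE.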

Assay [2] in a line: ATG_NF_kB_CIS: Attagene CIS-FACTORIAL HepG2 Assay for human Nuclear Factor Kappa B (NF-kB) (AID 2282991). To be noted: HepG2 Attagene cis-factorial NF-kB reporter mRNA; actives raise or lower the signal. In outline: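 Endogenous transcription factor activity in HepG2 was captured via cis-regulated reporter constructs; after 24 h dosing, reporter mRNA was reverse-transcribed, amplified, fluorescently labelled and sized by capillary electrophoresis, with activity fitted bidirectionally relative to DMSO.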

Assay [3] can be described thus: ATG_NRF2_ARE_CIS: Attagene CIS-FACTORIAL HepG2 Assay for human Nuclear Factor Erythroid 2 Related Factor 2 (NFR2) response to Antioxidant Response Elements (ARE) (AID 2282992). The note with it: HepG2 Attagene ARE/NRF2 reporter, transcription factor activity; actives raise or lower the signal. An outline of the steps:
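Endogenous transcription factor activity read out as reporter transcript levels (RT-PCR plus capillary electrophoresis, fluorescence) in transiently transfected HepG2 cells. Measured at 24 h after dosing; gain or loss of signal fitted versus DMSO.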

The nature of assay [4]: ATG_Oct_MLP_CIS: Attagene CIS-FACTORIAL HepG2 Assay for human Octamer-Binding Transcription Factor (Oct) (AID 2282993). To be noted: HepG2 Attagene cis-factorial Oct reporter, mRNA; actives raise or lower the signal. An outline of the steps: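 HepG2 cells transiently transfected with cis-promoter-driven multiplexed reporter transcription units, dosed for 24 h. Reporter mRNA quantified by RT-PCR, fluorescent labelling, HpaI digestion and capillary electrophoresis; bidirectional fits versus DMSO baseline.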

In assay [5] the target is Cellular tumor antigen p53 (Homo sapiens) (UniProt P04637). Kind of assay: ATG_p53_CIS: Attagene CIS-FACTORIAL HepG2 Assay for human p53 Transcription Factor (AID 2282994). To be noted: HepG2 p53 cis-element reporter, Attagene mRNA; actives raise or lower the signal. An outline of the steps:
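Endogenous p53 activity read in transiently transfected HepG2 from a cis-element-driven reporter transcript after 24 h exposure. RNA reverse-transcribed, PCR-amplified, fluorescently labelled and sized by capillary electrophoresis; gain or loss fitted against DMSO baseline.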

Assay [6] concerns the target human Retinoic Acid Receptor beta (RARb), RARB (gene 5915) (UniProt P10826). Put plainly: ATG_RARb_TRANS: Attagene TRANS-FACTORIAL HepG2 Assay for human Retinoic Acid Receptor beta (AID 2283004; active = hit-call score of the fitted dose curve at least 0.9, where 1 is the maximum). An outline of the steps:
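Transient transfection of HepG2 with multiple reporter units → chemical dosing, 24 h → total RNA isolation → RT with oligo(dT) → reporter-specific PCR, 6-FAM primer extension, HpaI digest → capillary electrophoresis. Positive direction vs DMSO control.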

In assay [7] the target is Retinoic acid receptor alpha (Homo sapiens) (UniProt P10276). Kind of assay: ATG_RARa_TRANS: Attagene TRANS-FACTORIAL HepG2 Assay for human Retinoic Acid Receptor alpha (RARa) (AID 2283005; active = hit-call score of the fitted dose curve at least 0.9, where 1 is the maximum). An outline of the steps: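 HepG2 cells transiently transfected with multiple reporter units expressing chimeric RARα-GAL4 fusion, with GAL4-UAS-driven reporters. After 24 h compound exposure, reporter mRNA induction quantified by RT-PCR and capillary electrophoresis with fluorescent labeling; gain-of-signal fitted relative to DMSO control.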

The target in assay [8] is Nuclear receptor subfamily 1 group I member 2 (Homo sapiens) (UniProt O75469). Kind of assay: ATG_PXR_TRANS: Attagene TRANS-FACTORIAL HepG2 Assay for human Pregnane X Receptor (PXR) (AID 2283008; active = hit-call score of the fitted dose curve at least 0.9, where 1 is the maximum). In outline:
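Transactivation by exogenous PXR–GAL4 fusion measured as reporter transcript induction after 24 h compound treatment of transfected human HepG2 cells. Read-out via RT-PCR and capillary electrophoresis of labelled fragments, fitted upward relative to DMSO.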

The target of assay [9] is human Retinoic Acid Receptor gamma (RARg), RARG (gene 5916) (UniProt P13631). Put plainly: ATG_RARg_TRANS: Attagene TRANS-FACTORIAL HepG2 Assay for human Retinoic Acid Receptor gamma (RARg) (AID 2283009; active = hit-call score of the fitted dose curve at least 0.9, where 1 is the maximum). An outline of the steps: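 Gain-of-signal relative to DMSO is reported from fluorescent capillary electrophoresis of RT-PCR reporter products. These came from HepG2 cells expressing transfected RARg-GAL4 chimeras with UAS reporters, harvested 24 h after dosing.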

Assay [10] addresses human RAR-related Orphan Receptor beta (RORb), RORB (gene 6096) (UniProt Q92753). Put plainly: ATG_RORb_TRANS: Attagene TRANS-FACTORIAL HepG2 Assay for human RAR-related Orphan Receptor beta (RORb) (AID 2283010; active = hit-call score of the fitted dose curve at least 0.9, where 1 is the maximum). An outline of the steps:
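Multiplexed transcription-factor reporter assay: HepG2 cells transiently carrying NR-Gal4/GAL4-UAS constructs, 24 h treatment, mRNA quantified by RT-PCR plus capillary electrophoresis fluorescence; activity scored as induction over DMSO.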

Assay [11] has as its target Peroxisome proliferator-activated receptor gamma (Homo sapiens) (UniProt P37231). Put plainly: ATG_PPARg_TRANS: Attagene TRANS-FACTORIAL HepG2 Assay for human Peroxisome Proliferator-activated Receptor-gamma (PPARg) (AID 2283007; active = hit-call score of the fitted dose curve at least 0.9, where 1 is the maximum). In outline: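 A TRANS-format multiplexed reporter assay measures activity of an exogenous chimeric NR-Gal4 protein in HepG2 cells. After 24 h of chemical exposure, reporter transcripts are amplified, fluorescently labelled and sized by capillary electrophoresis, with gain of signal scored against DMSO.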

Assay [12] addresses human RAR-related Orphan Receptor gamma (RORg), RORC (gene 6097) (UniProt P51449). Put plainly: ATG_RORg_TRANS: Attagene TRANS-FACTORIAL HepG2 Assay for human RAR-related Orphan Receptor gamma (RORg) (AID 2283011; active = hit-call score of the fitted dose curve at least 0.9, where 1 is the maximum). An outline of the steps:
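First, HepG2 liver cells were transfected with GAL4-UAS-driven reporter constructs and the RORg-Gal4 fusion. Next, they were treated with chemical for 24 h. Finally, reporter mRNA was quantified by RT-PCR and capillary electrophoresis, with upward activity fitted against DMSO.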

A short description of assay [13]: BSK_3C_TissueFactor: BioMAP Diversity Plus: 3C Assay for Tissue Factor Biomarker Activity (AID 2282997). To be noted: BioMAP 3C HUVEC, tissue factor biomarker readout; actives raise or lower the signal. An outline of the steps:
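After a 24 h chemical exposure of primary human umbilical vein endothelial cells, Tissue Factor levels were quantified by ELISA.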

The nature of assay [14]: BSK_3C_uPAR: BioMAP Diversity Plus: 3C Assay for Urokinase-type plasminogen activator receptor (uPAR) Biomarker Activity (AID 2282998). To be noted: BioMAP 3C HUVEC, uPAR biomarker ELISA; actives raise or lower the signal. An outline of the steps: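 Human umbilical vein endothelial primary cells were exposed to test chemical for 24 h. Cell-surface uPAR was then quantified by ELISA, and responses were fitted bidirectionally against DMSO as negative control and baseline.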
For orientation: ELISA stands for enzyme-linked immunosorbent assay.

The nature of assay [15]: BSK_3C_VCAM1: BioMAP Diversity Plus: 3C Assay for Vascular cell adhesion molecule 1 (VCAM1) Biomarker Activity (AID 2282999). To be noted: BioMAP 3C HUVEC, VCAM1 ELISA, cytokine-stimulated; actives raise or lower the signal. An outline of the steps: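 Vascular primary endothelium (human umbilical vein) was exposed to chemicals and assayed 24 h later. VCAM-1 levels came from ELISA, with DMSO serving as baseline for bidirectional fitting.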

Assay [16] in a line: BSK_4H_Eotaxin3: BioMAP Diversity Plus: 4H Assay for Eotaxin 3 Biomarker Activity (AID 2283000). The note with it: primary human endothelial cells (HUVEC); actives raise or lower the signal. In outline: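 Chemicals were added to human umbilical vein endothelium cultures, and Eotaxin-3 was quantified by ELISA at 24 h. Values were derived by bidirectional fitting with DMSO serving as negative control and activity baseline.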

In assay [17] the target is human Peroxisome Proliferator-activated Receptor delta (PPARd), PPARD (gene 5467) (UniProt Q03181). Kind of assay: ATG_PPARd_TRANS: Attagene TRANS-FACTORIAL HepG2 Assay for human Peroxisome Proliferator-activated Receptor delta (PPARd) (AID 2283002; active = hit-call score of the fitted dose curve at least 0.9, where 1 is the maximum). In outline: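 Measured quantity: GAL4-UAS reporter transcript induction in HepG2 after 24 h chemical dosing, with NR-Gal4 chimeras supplied by transient transfection. Detection by RT-PCR and capillary electrophoresis; upward fit against DMSO.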

Read-out in assay [18]: Intercellular Adhesion Molecule 1 (ICAM1), ICAM1 (gene 3383)
Put plainly: BSK_3C_ICAM1: BioMAP Diversity Plus: 3C Assay for Intercellular Adhesion Molecule 1 (ICAM1) Biomarker Activity (AID 2283003). The note with it: primary human endothelial cells (HUVEC); actives raise or lower the signal. In outline:
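Using DMSO as baseline, bidirectional curve fitting was applied to ICAM-1 ELISA signals from HUVEC in the 3C system, measured 24 h after compound addition.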

Assay [19] is described as follows: BSK_3C_Proliferation: Cell Proliferation Assessment in the BioMAP Diversity Plus: 3C Assay (AID 2283006).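 Note: potency may reflect either rise or fall in cell number versus DMSO.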 The note with it: primary human endothelial cells (HUVEC). In outline:
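Measured here: sulforhodamine B (0.1%) staining of TCA-fixed sub-confluent umbilical vein endothelial cultures 48 h post-dosing, absorbance 560 nm. DMSO served as negative control and baseline; both signal gain and loss were modelled.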

Values joined by “and” are separate entries in the source; they are usually repeats but may differ in a detail not shown here. Equal values may be shown once. Results filed as inconclusive are left out. Some structures have more than one record in an assay (separate samples or runs), and their calls can disagree. Active and inactive are the calls of the source. Rule for the calls, unless noted: active = hit-call score of the fitted dose curve at least 0.9, where 1 is the maximum; inactive = score below 0.9.

Chain of Nuclear receptor subfamily 1 group I member 2 (Homo sapiens) (O75469 whole entry, looked up, the tested form may be a part): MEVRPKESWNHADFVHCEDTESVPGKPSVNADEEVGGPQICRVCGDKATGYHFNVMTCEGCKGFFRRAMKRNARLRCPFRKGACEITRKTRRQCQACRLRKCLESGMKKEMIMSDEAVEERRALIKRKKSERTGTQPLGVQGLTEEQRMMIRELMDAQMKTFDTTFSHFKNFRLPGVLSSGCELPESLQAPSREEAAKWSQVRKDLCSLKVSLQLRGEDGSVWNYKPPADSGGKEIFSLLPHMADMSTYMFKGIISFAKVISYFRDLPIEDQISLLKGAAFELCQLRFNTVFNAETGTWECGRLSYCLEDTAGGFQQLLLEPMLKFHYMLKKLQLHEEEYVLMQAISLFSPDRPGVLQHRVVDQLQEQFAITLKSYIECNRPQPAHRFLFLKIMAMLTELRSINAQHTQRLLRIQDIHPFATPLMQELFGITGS
Chain of Myc proto-oncogene protein (Homo sapiens) (P01106 whole entry, looked up): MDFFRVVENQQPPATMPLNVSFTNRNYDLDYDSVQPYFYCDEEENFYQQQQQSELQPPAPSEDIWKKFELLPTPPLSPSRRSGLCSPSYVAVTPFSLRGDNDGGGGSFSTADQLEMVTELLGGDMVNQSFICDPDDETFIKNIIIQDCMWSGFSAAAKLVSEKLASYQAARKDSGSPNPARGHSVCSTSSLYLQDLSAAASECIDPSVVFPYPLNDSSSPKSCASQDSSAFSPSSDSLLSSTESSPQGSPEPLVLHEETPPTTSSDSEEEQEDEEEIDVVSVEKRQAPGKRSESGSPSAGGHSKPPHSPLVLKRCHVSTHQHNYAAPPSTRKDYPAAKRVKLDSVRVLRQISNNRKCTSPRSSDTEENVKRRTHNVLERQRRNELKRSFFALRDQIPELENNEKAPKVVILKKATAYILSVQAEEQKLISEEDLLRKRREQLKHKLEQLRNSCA
Chain of Cellular tumor antigen p53 (Homo sapiens) (P04637 whole entry, looked up): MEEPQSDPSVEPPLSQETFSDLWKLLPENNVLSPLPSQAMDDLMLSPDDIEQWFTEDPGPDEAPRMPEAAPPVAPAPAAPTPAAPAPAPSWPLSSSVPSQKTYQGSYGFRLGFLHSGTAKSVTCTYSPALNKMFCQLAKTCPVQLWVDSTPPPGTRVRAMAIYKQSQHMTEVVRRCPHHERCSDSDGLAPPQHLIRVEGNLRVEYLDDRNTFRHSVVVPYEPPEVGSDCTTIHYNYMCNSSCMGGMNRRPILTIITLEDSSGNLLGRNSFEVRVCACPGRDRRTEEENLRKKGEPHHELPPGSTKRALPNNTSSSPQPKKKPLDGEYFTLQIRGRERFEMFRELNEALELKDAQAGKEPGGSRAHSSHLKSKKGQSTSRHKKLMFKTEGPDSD
Chain of Retinoic acid receptor alpha (Homo sapiens) (P10276 whole entry, looked up, the tested form may be a part): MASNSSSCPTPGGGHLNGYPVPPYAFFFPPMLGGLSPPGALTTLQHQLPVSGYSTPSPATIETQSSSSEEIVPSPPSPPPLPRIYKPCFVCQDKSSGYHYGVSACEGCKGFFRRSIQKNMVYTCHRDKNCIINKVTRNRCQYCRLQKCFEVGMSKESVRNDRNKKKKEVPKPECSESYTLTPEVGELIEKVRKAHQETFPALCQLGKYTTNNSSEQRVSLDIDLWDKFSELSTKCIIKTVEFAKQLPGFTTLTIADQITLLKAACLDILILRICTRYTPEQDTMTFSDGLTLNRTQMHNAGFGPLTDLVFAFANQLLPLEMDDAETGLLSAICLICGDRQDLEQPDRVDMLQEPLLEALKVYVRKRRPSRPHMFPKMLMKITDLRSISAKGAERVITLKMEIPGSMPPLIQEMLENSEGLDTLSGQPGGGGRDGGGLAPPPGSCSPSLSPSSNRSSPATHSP
Chain of Peroxisome proliferator-activated receptor gamma (Homo sapiens) (P37231 whole entry, looked up, the tested form may be a part): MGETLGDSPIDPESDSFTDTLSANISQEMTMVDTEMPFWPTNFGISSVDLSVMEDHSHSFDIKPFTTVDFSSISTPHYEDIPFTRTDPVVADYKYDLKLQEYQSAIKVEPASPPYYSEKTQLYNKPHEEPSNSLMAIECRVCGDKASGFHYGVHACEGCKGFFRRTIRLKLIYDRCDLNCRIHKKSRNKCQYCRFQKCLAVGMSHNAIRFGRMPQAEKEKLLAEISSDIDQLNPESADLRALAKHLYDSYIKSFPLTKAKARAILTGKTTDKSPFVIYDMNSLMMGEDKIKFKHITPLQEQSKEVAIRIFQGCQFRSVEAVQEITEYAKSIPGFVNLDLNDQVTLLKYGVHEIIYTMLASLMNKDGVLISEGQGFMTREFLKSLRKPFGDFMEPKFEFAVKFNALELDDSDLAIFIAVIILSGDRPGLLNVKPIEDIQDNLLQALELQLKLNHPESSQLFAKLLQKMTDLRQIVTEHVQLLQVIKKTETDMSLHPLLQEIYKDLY
Chain of human Retinoic Acid Receptor beta (RARb), RARB (gene 5915) (P10826 whole entry, looked up): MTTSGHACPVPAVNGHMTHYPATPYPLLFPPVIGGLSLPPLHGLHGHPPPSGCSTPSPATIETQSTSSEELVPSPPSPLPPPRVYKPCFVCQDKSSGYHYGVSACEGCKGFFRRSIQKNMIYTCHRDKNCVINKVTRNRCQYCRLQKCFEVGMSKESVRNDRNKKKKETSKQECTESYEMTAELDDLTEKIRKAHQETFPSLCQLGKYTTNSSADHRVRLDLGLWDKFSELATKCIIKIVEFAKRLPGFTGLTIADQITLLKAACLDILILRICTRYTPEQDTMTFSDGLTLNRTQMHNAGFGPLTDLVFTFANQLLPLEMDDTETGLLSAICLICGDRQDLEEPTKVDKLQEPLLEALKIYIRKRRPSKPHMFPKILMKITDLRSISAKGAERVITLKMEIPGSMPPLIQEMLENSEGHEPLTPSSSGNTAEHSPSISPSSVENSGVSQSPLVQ
Chain of human Retinoic Acid Receptor gamma (RARg), RARG (gene 5916) (P13631 whole entry, looked up, the tested form may be a part): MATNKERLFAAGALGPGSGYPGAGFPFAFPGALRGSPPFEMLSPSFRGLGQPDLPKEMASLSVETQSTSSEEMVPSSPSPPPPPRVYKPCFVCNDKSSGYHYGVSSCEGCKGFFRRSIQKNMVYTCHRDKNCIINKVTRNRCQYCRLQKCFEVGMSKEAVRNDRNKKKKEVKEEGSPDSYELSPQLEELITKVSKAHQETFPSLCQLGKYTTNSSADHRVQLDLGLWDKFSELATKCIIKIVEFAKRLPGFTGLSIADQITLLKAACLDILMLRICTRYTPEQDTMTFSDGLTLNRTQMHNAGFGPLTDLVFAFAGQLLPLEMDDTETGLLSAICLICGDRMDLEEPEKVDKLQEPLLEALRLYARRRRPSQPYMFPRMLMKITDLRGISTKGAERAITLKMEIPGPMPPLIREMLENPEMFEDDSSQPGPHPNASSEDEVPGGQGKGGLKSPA
Chain of human RAR-related Orphan Receptor beta (RORb), RORB (gene 6096) (Q92753 whole entry, looked up, the tested form may be a part): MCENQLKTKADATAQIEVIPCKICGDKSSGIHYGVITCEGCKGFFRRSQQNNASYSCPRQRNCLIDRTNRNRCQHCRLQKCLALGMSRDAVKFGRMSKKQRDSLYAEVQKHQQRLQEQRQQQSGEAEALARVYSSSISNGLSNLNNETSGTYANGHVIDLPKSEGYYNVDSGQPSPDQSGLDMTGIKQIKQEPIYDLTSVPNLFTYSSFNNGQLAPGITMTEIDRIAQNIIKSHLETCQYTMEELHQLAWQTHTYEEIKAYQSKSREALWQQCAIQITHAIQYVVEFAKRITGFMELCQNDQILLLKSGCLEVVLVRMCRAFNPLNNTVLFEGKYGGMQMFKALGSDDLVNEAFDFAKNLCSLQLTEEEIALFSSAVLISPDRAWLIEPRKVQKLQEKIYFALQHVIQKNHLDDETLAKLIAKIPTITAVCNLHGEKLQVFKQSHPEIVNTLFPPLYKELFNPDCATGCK
Chain of human RAR-related Orphan Receptor gamma (RORg), RORC (gene 6097) (P51449 whole entry, looked up, the tested form may be a part): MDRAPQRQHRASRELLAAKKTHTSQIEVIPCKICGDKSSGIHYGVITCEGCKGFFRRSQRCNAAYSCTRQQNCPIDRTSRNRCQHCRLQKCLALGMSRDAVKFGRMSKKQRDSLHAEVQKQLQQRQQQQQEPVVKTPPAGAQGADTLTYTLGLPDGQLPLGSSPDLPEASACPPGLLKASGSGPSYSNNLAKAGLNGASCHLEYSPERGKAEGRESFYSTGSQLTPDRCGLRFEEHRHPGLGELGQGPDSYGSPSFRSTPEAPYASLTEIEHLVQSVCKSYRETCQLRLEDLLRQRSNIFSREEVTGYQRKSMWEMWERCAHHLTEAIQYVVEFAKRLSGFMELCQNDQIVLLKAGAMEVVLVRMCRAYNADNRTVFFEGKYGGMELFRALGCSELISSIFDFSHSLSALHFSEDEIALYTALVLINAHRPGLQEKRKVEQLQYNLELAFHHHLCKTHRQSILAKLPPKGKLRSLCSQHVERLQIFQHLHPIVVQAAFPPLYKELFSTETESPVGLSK
Chain of human Peroxisome Proliferator-activated Receptor delta (PPARd), PPARD (gene 5467) (Q03181 whole entry, looked up, the tested form may be a part): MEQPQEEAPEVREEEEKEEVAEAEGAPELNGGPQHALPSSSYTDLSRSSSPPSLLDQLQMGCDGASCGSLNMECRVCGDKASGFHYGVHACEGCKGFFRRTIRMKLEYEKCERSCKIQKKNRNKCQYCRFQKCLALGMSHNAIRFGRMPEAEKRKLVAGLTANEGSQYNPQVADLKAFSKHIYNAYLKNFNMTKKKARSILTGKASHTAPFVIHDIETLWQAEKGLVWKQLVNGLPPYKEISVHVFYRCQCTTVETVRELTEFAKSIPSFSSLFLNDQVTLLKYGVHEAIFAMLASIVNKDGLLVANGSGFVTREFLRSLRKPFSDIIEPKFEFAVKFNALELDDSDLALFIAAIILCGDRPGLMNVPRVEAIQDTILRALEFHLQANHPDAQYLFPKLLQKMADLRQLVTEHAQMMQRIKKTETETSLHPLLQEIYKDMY

Turning to `CCC(=O)O[C@@H]1C[C@H]2CC[C@]1(C)C2(C)C`, the call in assay [1], in [2], in assay [3], in assay [4], in [5] and in assay [6] was inactive. For the same compound, the result in [7], in assay [8], in [9] and in assay [10] was inactive.
Take `COc1ccccc1N=Nc1c(S(=O)(=O)O)cc2cc(S(=O)(=O)O)cc(NC(C)=O)c2c1O`: the compound was called inactive in [1], in [2], in assay [3], in [4], in assay [5] and in [6]. Besides, the call in assay [11], in assay [8], in [9] and in assay [12] was inactive.
The term AC50 denotes the concentration at which the activity in the assay is half-maximal. On to `CCCCCCCCc1ccc(S(=O)(=O)O)cc1`, for which the compound was classed as inactive in [1], in assay [4], in assay [5], in assay [6], in [7] and in assay [8]. Also, the result in [9] was inactive. Besides, the results for the concentration at half-maximal activity (AC50) in assay [2], in [3] and in [11] were 130 µM (active), 99.5 µM (active) and 23.6 µM (active), respectively.
For the compound `CC1(C)O[C@@H]2[C@@H](CO[C@@]3(COS(N)(=O)=O)OC(C)(C)O[C@@H]23)O1`, the outcome in [1], in [2], in assay [3], in [4], in assay [5] and in [11] was inactive. Also, the compound was classed as inactive in assay [8].
Regarding `CCCCCCCCCCCCCCN(CCO)CCO`, the result in [1], in [2], in assay [4], in assay [5], in assay [6] and in assay [7] was inactive. Also, the call in [8] and in assay [9] was inactive. Also, in [3], the concentration at half-maximal activity (AC50) was 11.1 µM (active).
Regarding `CC1(C)CCC[C@]2(C)[C@H]3CCO[C@]3(C)CC[C@@H]12`, the result in assay [1], in assay [2], in assay [4], in assay [14], in assay [15] and in assay [17] was inactive. In addition, the call in assay [9] was inactive. Besides, the AC50 in assay [3] is 155 µM (active); in [13], 32 µM (active) and 30.7 µM (active); in [14], 32.9 µM (active); in assay [16], 33.2 µM (active) and 35 µM (active); in assay [18], 31.2 µM (active) and 38.9 µM (active); in assay [19] it was 32.6 µM (active) and 33.6 µM (active). The AC50 in assay [8] is 32.6 µM (active).
With `O=C(O)COCC(=O)O`, the outcome in assay [1], in assay [2], in assay [3], in assay [4], in [5] and in [7] was inactive. Further, the outcome in assay [8] and in assay [10] was inactive.
On to `Nc1ccn([C@H]2CS[C@@H](CO)O2)c(=O)n1`, for which the result in assay [1], in assay [2], in [3], in [4], in assay [5] and in [9] was inactive. For the same compound, the compound was called inactive in assay [12].
With `COC(=O)c1ccc(C)cc1C1=NC(C)(C(C)C)C(=O)N1` (configuration not stated) (tested in a mixture with another compound), the compound was called inactive in assay [1], in [2], in [3], in assay [4], in assay [5] and in [7]. For the same compound, the call in assay [8] was inactive.
